Among the data in PubChem BioAssay (NCATS) are Potency values, retold here.

Assay [1] deals with Mitogen-activated protein kinase 10 (Mus musculus) (UniProt Q61831). Put plainly: JNK3 AlphaScreen Assay (AID 530; active = well fitted curve in either direction with a large enough effect, not every such curve was filed as active;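 note: kinase came from lysate of stimulated human HepG2 cells; signal reports phosphorylation of biotinylated GST-cJun 1-79 at Ser73 with 10 µM ATP; series mostly up to about 57 µM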). The gist of the method: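 Phosphorylation of biotinylated GST-cJun(1-79) at Ser73 is measured by AlphaScreen proximity luminescence. Enzyme is JNK3 in HepG2 lysates activated with interleukin-1beta and tumor necrosis factor alpha; ATP is 10 uM final.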
(Bead proximity is the source of the signal in Alpha formats.)

Assay [2] has as its target 3',5'-cyclic-AMP phosphodiesterase 4B (Homo sapiens) (UniProt Q07343). As to the kind of experiment: qHTS Assay for Inhibitors of PDE-IV (AID 607; active = well fitted activation curve with a large enough effect in the main read-out, with a control signal flat, not every such curve was filed as active). Put shortly:
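HEK293 ACTOne cells with CNG channel (1000/well), endogenous PDE4; membrane potential dye, compounds up to 22.9 uM final. Fluorescence Ex 535/Em 590; RO 20-1724 (100 uM final) as reference.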
A general note: Quantitative high-throughput screening tests each substance at several concentrations.

In assay [3] the target is Ubiquitin carboxyl-terminal hydrolase 1 (Homo sapiens) (UniProt O94782). As to the kind of experiment: Inhibitors of USP1/UAF1: Pilot qHTS (AID 504865). Note: nearly all actives have a fitted effect of over 35% in size. Note: potency is the fitted concentration of half-maximal effect. The gist of the method:
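Enzyme-free wells gave the negative control, while test wells held 1nM USP1/UAF1 preincubated with compound for 15 min at room temperature. Ub-Rho at 150nM final started the reaction, and fluorescence at 480/540 nm was recorded kinetically.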

Assay [4] has as its target Cytochrome P450 3A4 (Homo sapiens) (UniProt P08684). Put plainly: qHTS Assay for Inhibitors and Substrates of Cytochrome P450 3A4 (AID 884). Note: nearly all actives have a fitted effect of over 50% in size. Note: potency is the fitted concentration of half-maximal effect. Put shortly:
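Luminescent readout of luciferin produced by CYP3A4 (20 nM) dealkylation of Luciferin-PPXE, 25 uM (its KM). NADPH-driven reaction ran 60 min at RT after 10 min compound preincubation; data scaled to 57 uM ketoconazole as 100% inhibition.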

In assay [5] the target is Cytochrome P450 1A2 (Homo sapiens) (UniProt P05177). Put plainly: p450-cyp1a2 (AID 410; calls by dose curve; note: potency is the fitted concentration of half-maximal effect). Put shortly: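 Luminescent demethylation readout: Luciferin-ME (100uM, equal to Km) turned over by 20nM CYP1A2 for 60 min at room temperature after NADPH regeneration addition, following 10 min compound preincubation. Normalization used 57 uM furafylline as full inhibition.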
Assay [6] concerns the target Cytochrome P450 3A4 (Homo sapiens) (UniProt P08684). As to the kind of experiment: qHTS Assay for Activators of Cytochrome P450 3A4 (AID 885). Note: nearly all actives have a fitted effect of over 65% in size. Note: potency is the fitted concentration of half-maximal effect. The gist of the method:
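Human CYP3A4 dealkylates Luciferin-PPXE to luciferin, which luciferase detection converts to light. Substrate was at its KM (25uM), buffer 200mM KPO4, reaction 60 min at RT.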

Records with an inconclusive call do not appear. Activity calls are given as the source filed them. Unless noted, calls come from the whole dose curve; as a rule, active = well fitted curve in the direction sought with a large enough effect; inconclusive = small, poorly fitted or top-dose-only effect, or another doubt; inactive = no such curve, though single readings can be large; an effect the other way counts as inactive or inconclusive.

Sequence of Cytochrome P450 3A4 (Homo sapiens) (P08684 whole entry, looked up): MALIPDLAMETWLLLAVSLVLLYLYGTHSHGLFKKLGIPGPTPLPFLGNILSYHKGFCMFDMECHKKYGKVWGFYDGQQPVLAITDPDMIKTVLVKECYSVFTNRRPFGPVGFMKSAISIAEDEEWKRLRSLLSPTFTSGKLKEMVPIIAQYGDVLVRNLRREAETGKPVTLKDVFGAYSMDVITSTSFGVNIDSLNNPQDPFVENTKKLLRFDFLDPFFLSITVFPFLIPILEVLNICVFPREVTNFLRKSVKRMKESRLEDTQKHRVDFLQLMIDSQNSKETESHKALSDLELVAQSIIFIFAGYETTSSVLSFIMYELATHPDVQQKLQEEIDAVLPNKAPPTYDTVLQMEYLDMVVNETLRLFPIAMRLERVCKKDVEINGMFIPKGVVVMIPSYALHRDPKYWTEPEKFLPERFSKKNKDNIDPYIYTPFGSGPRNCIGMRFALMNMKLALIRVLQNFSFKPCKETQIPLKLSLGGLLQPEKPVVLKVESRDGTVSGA
Sequence of 3',5'-cyclic-AMP phosphodiesterase 4B (Homo sapiens) (Q07343 whole entry, looked up): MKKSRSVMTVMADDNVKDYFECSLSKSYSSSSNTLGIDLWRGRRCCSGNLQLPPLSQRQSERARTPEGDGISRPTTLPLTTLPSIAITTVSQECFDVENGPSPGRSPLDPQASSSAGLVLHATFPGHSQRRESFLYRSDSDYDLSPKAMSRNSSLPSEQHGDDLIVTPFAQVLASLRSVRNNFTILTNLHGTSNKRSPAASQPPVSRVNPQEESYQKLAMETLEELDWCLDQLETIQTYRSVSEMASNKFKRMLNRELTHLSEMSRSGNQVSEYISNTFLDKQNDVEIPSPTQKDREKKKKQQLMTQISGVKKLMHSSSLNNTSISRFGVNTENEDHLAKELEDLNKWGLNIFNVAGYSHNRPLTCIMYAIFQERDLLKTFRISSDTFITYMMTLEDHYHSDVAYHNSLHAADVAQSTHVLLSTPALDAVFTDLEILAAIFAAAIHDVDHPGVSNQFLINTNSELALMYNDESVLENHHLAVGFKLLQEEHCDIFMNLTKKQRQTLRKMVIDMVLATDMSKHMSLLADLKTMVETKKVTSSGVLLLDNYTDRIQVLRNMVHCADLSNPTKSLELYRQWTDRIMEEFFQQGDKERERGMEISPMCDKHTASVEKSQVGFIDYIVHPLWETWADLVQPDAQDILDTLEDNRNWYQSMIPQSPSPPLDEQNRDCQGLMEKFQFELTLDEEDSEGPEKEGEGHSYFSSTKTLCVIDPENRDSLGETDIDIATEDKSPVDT
Sequence of Cytochrome P450 1A2 (Homo sapiens) (P05177 whole entry, looked up): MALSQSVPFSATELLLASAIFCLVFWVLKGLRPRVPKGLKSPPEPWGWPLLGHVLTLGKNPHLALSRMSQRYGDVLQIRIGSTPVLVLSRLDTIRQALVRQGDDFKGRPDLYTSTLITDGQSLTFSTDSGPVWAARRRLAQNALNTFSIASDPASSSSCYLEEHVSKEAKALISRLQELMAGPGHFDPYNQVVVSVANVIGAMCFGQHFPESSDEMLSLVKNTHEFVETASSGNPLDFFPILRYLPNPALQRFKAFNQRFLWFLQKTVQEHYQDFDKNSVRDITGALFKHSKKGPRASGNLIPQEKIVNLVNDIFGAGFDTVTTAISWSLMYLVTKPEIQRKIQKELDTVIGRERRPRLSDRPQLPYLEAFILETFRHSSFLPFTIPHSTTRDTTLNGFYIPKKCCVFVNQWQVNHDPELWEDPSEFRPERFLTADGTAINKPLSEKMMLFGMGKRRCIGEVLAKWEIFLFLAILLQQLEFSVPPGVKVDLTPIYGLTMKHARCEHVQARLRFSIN
Sequence of Ubiquitin carboxyl-terminal hydrolase 1 (Homo sapiens) (O94782 whole entry, looked up): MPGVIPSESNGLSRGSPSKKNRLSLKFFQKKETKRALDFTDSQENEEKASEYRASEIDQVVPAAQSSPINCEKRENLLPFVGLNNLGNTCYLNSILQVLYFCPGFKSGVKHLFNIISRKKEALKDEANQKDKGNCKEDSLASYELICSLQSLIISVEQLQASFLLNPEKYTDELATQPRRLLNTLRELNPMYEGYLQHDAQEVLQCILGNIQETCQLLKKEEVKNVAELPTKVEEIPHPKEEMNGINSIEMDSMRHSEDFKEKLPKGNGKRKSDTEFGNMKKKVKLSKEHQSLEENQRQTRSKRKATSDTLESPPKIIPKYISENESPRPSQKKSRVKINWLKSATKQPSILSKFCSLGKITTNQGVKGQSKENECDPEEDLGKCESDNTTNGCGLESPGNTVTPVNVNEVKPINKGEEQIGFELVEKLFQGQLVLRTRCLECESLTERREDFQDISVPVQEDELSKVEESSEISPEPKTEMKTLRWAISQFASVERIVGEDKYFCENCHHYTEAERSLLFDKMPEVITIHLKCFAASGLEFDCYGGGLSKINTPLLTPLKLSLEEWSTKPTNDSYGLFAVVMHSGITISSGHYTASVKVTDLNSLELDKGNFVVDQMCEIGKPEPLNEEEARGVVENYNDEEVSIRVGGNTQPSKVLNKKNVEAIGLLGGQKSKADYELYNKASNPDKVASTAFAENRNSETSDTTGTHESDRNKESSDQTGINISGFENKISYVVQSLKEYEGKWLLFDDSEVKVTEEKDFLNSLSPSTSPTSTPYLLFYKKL

On to `CCCCN1CCC[C@@H]1CNC(=O)c1cc(C#N)c2ccccc2c1OC`, for which the Potency result in assay [1], in assay [2] and in assay [3] was “inactive” throughout.

As to `O=C(c1ccc(F)cc1)C1CCN(CCCCc2ccccc2)CC1`, the Potency entry in assay [1], in assay [4] and in assay [3] was “inactive” each time.

On to `COc1ccccc1N1CCN(C[C@@H]2CN3C(=O)N(C)c4ccccc4C3=N2)CC1`, for which the Potency in assay [5] is 31.6 µM (active). The Potency entry in assay [2], in assay [6] and in assay [3] was “inactive” in each case.

Regarding `NCCCCNS(=O)(=O)c1ccc2c(Cl)cccc2c1`, the Potency entry in assay [1], in assay [6] and in assay [3] was “inactive” throughout.

Consider `COc1cc(OC)c2cc(-c3ccncc3)cnc2c1`, for which the Potency in assay [5] is 0.2 µM (active). Moreover, the Potency entry in assay [1], in assay [2] and in assay [6] was “inactive” each time.

Regarding `Cc1c(C2CCN(CCc3ccccc3)CC2)noc1-c1ccc(Cl)cc1`, the Potency result in assay [1], in assay [4] and in assay [3] was “inactive” throughout. The Potency in assay [6] is 15.8 µM (active).

For `CCC(C)(C)N=C(NC#N)Nc1cccnc1`, the figures for the Potency in assay [5] and in assay [4] were 12.6 µM (active) and 5.01 µM (active), respectively. The Potency entry in assay [1], in assay [2], in assay [6] and in assay [3] was “inactive” each time.

As for `C[N+](C)(C)CCCCCNCC12CC3CC(CC(C3)C1)C2`, the Potency result in assay [5], in assay [1], in assay [2] and in assay [3] was “inactive” each time.

On to `Cc1ccccc1N=C(N)Nc1ccccc1C`, for which the Potency result in assay [5], in assay [1] and in assay [3] was “inactive” throughout.

In the case of `N[C@@H](Cc1cc(CP(=O)(O)O)cc(-c2ccccc2Cl)c1)C(=O)O`, the Potency result in assay [5], in assay [1], in assay [2] and in assay [3] was “inactive” throughout.

In the case of `OC[C@@H]1O[C@@H](n2cnc3c(NC4CCCC4)ncnc32)[C@H](O)[C@H]1O`, the Potency result in assay [5], in assay [1], in assay [2] and in assay [3] was “inactive” in each case.

Consider `C[C@@]1(C(=O)O)NCCc2cc(O)c(O)cc21`, for which the Potency result in assay [5], in assay [2] and in assay [6] was “inactive” throughout. Further, in assay [3], the Potency was 56.2 µM (active).

As to `OC[C@H]1NC[C@@H](O)[C@@H](O)[C@H]1O`, the Potency entry in assay [1], in assay [2] and in assay [3] was “inactive” each time.

Regarding `Cc1ccc(C(=O)Cn2c3c(sc2=N)CCCC3)cc1`, the Potency in assay [5] was 1 µM (active); in assay [4], 6.31 µM (active). For the same molecule, the Potency result in assay [1], in assay [2] and in assay [6] was “inactive” throughout.

On to `N[C@@H](C(=O)O)c1cc(O)ccc1Cl`, for which, in assay [5], the Potency was 15.8 µM (active). The Potency entry in assay [1], in assay [2] and in assay [6] was “inactive” each time.

As to `CCCCCCCCC(=O)NCc1cc(OC)c(O)cc1I`, the Potency in assay [5] was 12.6 µM (active); in assay [4], 3.16 µM (active). Further, the Potency entry in assay [1] and in assay [6] was “inactive” in each case.

Take `Cc1c[nH]c(=O)n(CCCN2CCN(c3ccccc3OCC(F)(F)F)CC2)c1=O`: the Potency entry in assay [1], in assay [2] and in assay [3] was “inactive” each time.

Regarding `N[C@@H](C(=O)O)c1ccc(C(=O)O)c(O)c1`, the Potency entry in assay [5], in assay [1], in assay [2] and in assay [3] was “inactive” each time.

Regarding `CCCCCCCC/C=C\CCCCCCCC(N)=O`, in assay [5], the Potency was 6.31 µM (active). Also, the Potency entry in assay [1] and in assay [2] was “inactive” in each case.

Turning to `N[C@H](C(=O)O)[C@H](OCc1ccccc1)C(=O)O`, in assay [5], the Potency was 31.6 µM (active). Moreover, the Potency entry in assay [1], in assay [2] and in assay [3] was “inactive” throughout.

As to `COc1ccc([N+](=O)[O-])c2c1CCN2C(=O)CC[C@H](N)C(=O)O`, the Potency result in assay [1], in assay [2] and in assay [3] was “inactive” throughout.

In the case of `Clc1cccc(C=NC=Nc2cccc(Cl)c2)c1`, in assay [5], the Potency was 0.631 µM (active). Besides, the Potency entry in assay [3] was “inactive”.

As to `OC[C@H]1O[C@H](n2cnc3c(NC4CCCC4)nc(Cl)nc32)[C@@H](O)[C@@H]1O`, the Potency in assay [5] was 39.8 µM (active). Moreover, the Potency entry in assay [2] and in assay [3] was “inactive” each time.
